{"source": "PubChem BioAssay AID493170", "about": "(National Center for Advancing Translational Sciences (NCATS), 2011)", "note": "Inconclusive results are not listed. Active and inactive are the calls of the source. Calls follow the shape of the dose curve; as a rule, active = well fitted inhibition curve with a large enough effect; inconclusive = small, poorly fitted or top-dose-only effect, or effect the other way; inactive = flat fitted curve, though single readings scatter. % is scaled to controls: 0 for no effect and ±100 for the full control effect; potency is read from the fitted curve at half-maximal effect."}
{"target": "Ubiquitin carboxyl-terminal hydrolase 2 (Homo sapiens) (UniProt O75604)", "sequence (O75604 whole entry, looked up)": "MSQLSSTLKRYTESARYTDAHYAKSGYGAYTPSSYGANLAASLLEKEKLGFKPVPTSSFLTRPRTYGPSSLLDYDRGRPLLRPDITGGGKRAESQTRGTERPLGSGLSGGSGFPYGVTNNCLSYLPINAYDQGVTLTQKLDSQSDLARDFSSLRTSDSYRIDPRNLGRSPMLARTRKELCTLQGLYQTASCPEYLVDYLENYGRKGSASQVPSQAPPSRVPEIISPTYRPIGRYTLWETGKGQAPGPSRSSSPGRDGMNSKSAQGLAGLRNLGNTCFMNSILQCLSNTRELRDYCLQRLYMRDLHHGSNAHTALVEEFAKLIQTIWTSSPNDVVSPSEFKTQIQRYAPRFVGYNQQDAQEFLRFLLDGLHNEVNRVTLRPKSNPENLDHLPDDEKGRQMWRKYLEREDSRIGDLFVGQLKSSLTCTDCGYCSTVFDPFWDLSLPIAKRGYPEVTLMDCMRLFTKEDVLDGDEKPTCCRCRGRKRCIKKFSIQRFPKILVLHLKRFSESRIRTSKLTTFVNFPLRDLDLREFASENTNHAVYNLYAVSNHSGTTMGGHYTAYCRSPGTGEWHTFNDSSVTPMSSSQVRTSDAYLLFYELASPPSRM", "assay": "Ub-rhodamine 110 based assay for inhibitors Ubiquitin-specific Protease USP2a; also: nearly all actives have a fitted effect of over 50% in size", "conditions": "USP2a Ub-rhodamine110 cleavage, fluorescence; series mostly up to 38.3 µM; activity change, negative = inhibition: at the top concentration", "method_in_brief": "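5 nM USP2a preincubated with compounds for 30 min at RT in 20 mM Tris-HCl pH 8.0, 2 mM CaCl2, 2 mM beta-mercaptoethanol, 0.05% CHAPS. Cleavage of 150 nM Ub-rhodamine 110 read kinetically (Ex 485/Em 531) for 7 min.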"}
{"smiles": "O=C1/C(=C/C=C/c2ccco2)SC(=S)N1c1ccc(O)cc1", "Potency": "3.55 µM (active)"}
{"smiles": "COc1ccc(-c2nc(Cn3c(SCc4ccc(F)cc4)nc4ccncc43)c(C)o2)cc1OC", "activity change, negative = inhibition": "3.48% (inactive)"}
{"smiles": "Cc1ccc(C(=O)O/N=C/c2c(C(F)(F)F)nn(C)c2Sc2ccc(Cl)cc2)cc1", "activity change, negative = inhibition": "6.42% (inactive)"}
{"smiles": "COc1ccc2cc(CN(C(=O)Nc3ccccc3)C3CCCC3)c(=O)[nH]c2c1", "activity change, negative = inhibition": "-11.7% (inactive)"}
{"smiles": "Cn1c(C(=O)NCCCN2CCN(c3ccccc3F)CC2)cc2c(=O)n(C)c3ccccc3c21", "activity change, negative = inhibition": "-27.2% (inactive)"}
{"smiles": "Cc1ccc(S(=O)(=O)N2[C@@H](c3ccc(C(C)(C)C)cc3)C(C(=O)O)=CC[C@H]2c2ccc(Cl)c(Cl)c2)cc1", "Potency": "10 µM (active)"}
{"smiles": "CCOc1ccc(NC(=O)CSc2nnc(Cn3c(=O)sc4ccccc43)n2C)cc1", "activity change, negative = inhibition": "-1.33% (inactive)"}
{"smiles": "O=C(CN1C(=O)/C(=C2\\SC(=S)N(CCS(=O)(=O)O)C2=O)c2ccccc21)Nc1cccc(Br)c1", "Potency": "5.62 µM (active)"}
{"smiles": "CC(=O)O[C@H]1[C@H](O)[C@H](Oc2c(O)c(C)c3c4c2[C@@H](C)CC[C@@H]4[C@@H](C)C[C@H]3C=C(C)C)O[C@@H](C)[C@H]1O", "activity change, negative = inhibition": "-1.57% (inactive)"}
{"smiles": "Cc1ccc(C(=O)N(c2c(C)n(C)n(-c3ccccc3)c2=O)C(C)C)cc1", "activity change, negative = inhibition": "12.9% (inactive)"}
{"smiles": "O=C(O)c1cccc2c1C(=O)c1ccc(-c3ccc(F)cc3OCc3ccccc3)cc1S2(=O)=O", "Potency": "11.2 µM (active)"}
{"smiles": "O=C(N/N=C1\\CC(c2ccccc2)Oc2ccccc21)c1ccc(O)cc1", "note": "(stereo not drawn)", "activity change, negative = inhibition": "-26.4% (inactive)"}
{"smiles": "CC(C)(C)CC(C)(C)c1ccc(OCCOCC[N+](C)(C)Cc2ccccc2)cc1", "activity change, negative = inhibition": "2.74% (inactive)"}
